Measured values published in the supplement of paper PMC10849652.
Targets with a hit are over-represented here; the source holds about 7,900 in all. About 0.6% of all pairs of compound and target were hits.

What was measured:
Test in all cases: log2 fold change, soluble protein after heating vs DMSO (PISA); higher = thermal stabilisation; K562 cells, 10 uM, 30 min; active = over 0.2 and 3.5 SD of the protein, either way, in both replicates (recomputed)
erlotinib = compound: C#Cc1cccc(Nc2ncnc3cc(OCCOC)c(OCCOC)cc23)c1 [erlotinib]
In short: (§1)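 K562 cells at 2×10^6 cells/mL were treated with 10 μM compound for 30 min. Aliquots were heated for 3 min across 48°C-58°C, pooled, and extracted in PBS with 0.5% NP-40 at 4°C; soluble protein was the supernatant after 21,000xg for 90 min. Soluble protein was quantified by TMTpro 16plex LC-MS/MS with channel sums equalised, and reported as log2 fold change in thermal stability against DMSO controls, with values from duplicates.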

[1] = compound: C1=CC(=CC=C1C2=NC3=C(N2)C=C(C=C3)C(=O)N)OC4=CC=C(C=C4)Cl
In short: as §1

[2] = compound: C1=CC2=NC=CN=C2C=C1/C=C/3\C(=O)NC(=O)S3
In short: as §1

IRAK-1-4 Inhibitor I = compound: C1COCCN1CCN2C3=CC=CC=C3N=C2NC(=O)C4=CC(=CC=C4)[N+](=O)[O-] [IRAK-1-4 Inhibitor I]
In short: as §1

ibrutinib = compound: C=CC(=O)N1CCC[C@@H](n2nc(-c3ccc(Oc4ccccc4)cc3)c3c(N)ncnc32)C1 [ibrutinib]
In short: as §1

[3] = compound: CC(C)C1=C2N=C(C=C(N2N=C1)NCC3=CC=CC=C3)NCCCCCCN
In short: as §1

pinometostat = compound: CC(C)N(C[C@H]1O[C@@H](n2cnc3c(N)ncnc32)[C@H](O)[C@@H]1O)[C@H]1C[C@@H](CCc2nc3cc(C(C)(C)C)ccc3[nH]2)C1 [pinometostat]
In short: as §1

[4] = compound: C/C(=N\NC(=O)C1=CC(=CC=C1)S(=O)(=O)N2CCOCC2)/C3=C(C=CC(=C3)Cl)O
In short: as §1

[5] = compound: C1=CC2=C(C=CC(=C2)/C=C\3/C(=O)NC(=NCC4=CC=CS4)S3)N=C1
In short: as §1

[6] = compound: C1=CC=C(C=C1)C2=NC(=C(N2)C3=CC=NC=C3)C4=CC(=C(C=C4)Cl)O
In short: as §1

[7] = compound: C1=CC=C2C(=C1)C3=NNC4=CC=CC(=C43)C2=O
In short: as §1

[8] = compound: C1CCN(C1)C(=O)NC2=CC=CC(=C2)NC3=NC=C(C(=N3)NCCC4=CN=CN4)Br
In short: as §1

[9] = compound: C1CN(CCC1(CC2=CC=C(C=C2)Cl)N)C3=NC=NC4=C3C=CN4
In short: as §1

[10] = compound: CC(=O)c1cnc2ccc(-c3cc(Cl)c(O)c(Cl)c3)nc2c1N[C@H]1CC[C@H](CN(C)C)CC1
In short: as §1

ralimetinib = compound: CC(C)(C)Cn1c(N)nc2ccc(-c3[nH]c(C(C)(C)C)nc3-c3ccc(F)cc3)nc21 [ralimetinib]
In short: as §1

[11] = compound: CC(C)C[C@@H](C=O)NC(=O)[C@H](CC(C)C)NC(=O)[C@H](CC(C)C)NC(=O)OCc1ccccc1
In short: as §1

[12] = compound: CC1=C(C(CC(=O)N1)C2=CC=C(C=C2)C(F)(F)F)C(=O)NC3=C(C=C4C(=C3)C=NN4)F
In short: as §1

[13] = compound: CC1=C(C2=C(C=C1)C(=O)C3=CC=CC=C3N2CCCN)C
In short: as §1

[14] = compound: C1=CC(=C(C=C1Cl)C2=NC3=NC=CN=C3C(=N2)NC4=CC=NC=C4)F
In short: as §1

[15] = compound: CC(C)(O)CC(=O)NCCn1ccc2ncnc(Nc3ccc(Oc4cccc(C(F)(F)F)c4)c(Cl)c3)c21
In short: as §1

Measured: log2 fold change

STK17B (UniProt O94768)
Chain of UniProt O94768 (O94768 whole entry, looked up): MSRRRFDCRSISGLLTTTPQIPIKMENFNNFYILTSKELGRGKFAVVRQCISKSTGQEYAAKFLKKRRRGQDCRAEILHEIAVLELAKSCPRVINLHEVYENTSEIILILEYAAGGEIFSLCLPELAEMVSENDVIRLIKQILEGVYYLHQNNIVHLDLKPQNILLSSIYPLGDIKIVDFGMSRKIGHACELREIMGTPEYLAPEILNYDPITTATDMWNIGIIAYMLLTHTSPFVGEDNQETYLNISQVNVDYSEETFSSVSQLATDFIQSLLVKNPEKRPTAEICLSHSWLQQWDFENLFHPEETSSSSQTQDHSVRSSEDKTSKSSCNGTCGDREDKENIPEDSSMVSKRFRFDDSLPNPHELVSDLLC
inactive: erlotinib 0.128 | [1] 0.072 | [2] -0.169 | IRAK-1-4 Inhibitor I -0.12 | ibrutinib -0.235 | [3] -0.262 | pinometostat 0.033

TACC2 (UniProt O95359)
inactive: erlotinib -0.219 | [4] 0.008 | [1] 0.06 | [5] 0.005 | [2] 0.075 | [6] -0.128 | [7] 0.014 | [8] 0.014 | [9] -0.026 | ibrutinib -0.058 | [10] 0.054 | ralimetinib 0.108 | [3] -0.205 | [11] -0.007 | [12] 0.069 | [13] 0.058

TK1 (UniProt K7ERV3)
inactive: [4] 0.063 | [14] -0.011 | [5] 0.028 | [2] -0.006 | [6] -0.069 | [7] 0.037 | [8] -0.015 | [9] 0.061 | ibrutinib -0.033 | [10] -0.071 | ralimetinib -0.025 | [15] -0.122 | [11] 0.078 | [12] 0.004 | [13] -0.037

TGFBR1 isoform 2 (UniProt P36897)
Chain of UniProt P36897 (P36897 whole entry, looked up): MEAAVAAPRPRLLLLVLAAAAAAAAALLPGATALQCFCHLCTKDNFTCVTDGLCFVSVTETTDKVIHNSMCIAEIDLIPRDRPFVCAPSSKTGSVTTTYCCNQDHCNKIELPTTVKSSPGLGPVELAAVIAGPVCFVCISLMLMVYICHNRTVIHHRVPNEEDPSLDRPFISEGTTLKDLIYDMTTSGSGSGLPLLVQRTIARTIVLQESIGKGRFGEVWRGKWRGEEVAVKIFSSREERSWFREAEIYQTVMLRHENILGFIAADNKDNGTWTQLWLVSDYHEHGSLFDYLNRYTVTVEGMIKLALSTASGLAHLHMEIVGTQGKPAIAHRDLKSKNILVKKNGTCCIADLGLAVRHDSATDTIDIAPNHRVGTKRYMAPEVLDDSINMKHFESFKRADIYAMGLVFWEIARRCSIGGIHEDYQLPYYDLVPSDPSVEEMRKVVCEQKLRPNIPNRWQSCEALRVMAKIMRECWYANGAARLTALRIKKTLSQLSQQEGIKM
active: [10] 0.329
inactive: erlotinib -0.012 | [4] 0.084 | [1] -0.051 | [5] -0.072 | [2] 0.043 | [6] 0.161 | [7] 0.004 | [8] -0.019 | [9] 0.047 | IRAK-1-4 Inhibitor I -0.004 | ibrutinib 0.006 | ralimetinib 0.072 | [15] -0.043 | [3] 0.025 | [11] 0.049 | pinometostat -0.047 | [12] -0.022 | [13] 0.019

TBP (UniProt P20226)
Chain of UniProt P20226 (P20226 whole entry, looked up): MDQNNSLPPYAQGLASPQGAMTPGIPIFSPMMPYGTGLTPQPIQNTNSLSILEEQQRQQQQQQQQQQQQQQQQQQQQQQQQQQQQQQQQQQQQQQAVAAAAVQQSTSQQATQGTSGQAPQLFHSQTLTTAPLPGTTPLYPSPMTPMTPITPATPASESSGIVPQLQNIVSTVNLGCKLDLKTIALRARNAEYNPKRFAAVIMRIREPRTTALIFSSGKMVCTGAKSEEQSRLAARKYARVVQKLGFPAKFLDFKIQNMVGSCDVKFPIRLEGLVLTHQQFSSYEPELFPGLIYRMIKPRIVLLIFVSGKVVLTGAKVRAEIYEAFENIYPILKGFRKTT
active: [13] 0.528
inactive: [4] -0.016 | [14] 0.027 | [5] 0.073 | [2] 0.041 | [6] 0.012 | [7] -0.058 | [8] 0.018 | [9] 0.157 | IRAK-1-4 Inhibitor I 0.018 | ibrutinib -0.029 | [10] 0.091 | ralimetinib -0.016 | [15] 0.036 | [11] -0.002 | pinometostat -0.019 | [12] -0.046

TCOF1 isoform 6 (UniProt Q13428)
Chain of UniProt Q13428 (Q13428 whole entry, looked up): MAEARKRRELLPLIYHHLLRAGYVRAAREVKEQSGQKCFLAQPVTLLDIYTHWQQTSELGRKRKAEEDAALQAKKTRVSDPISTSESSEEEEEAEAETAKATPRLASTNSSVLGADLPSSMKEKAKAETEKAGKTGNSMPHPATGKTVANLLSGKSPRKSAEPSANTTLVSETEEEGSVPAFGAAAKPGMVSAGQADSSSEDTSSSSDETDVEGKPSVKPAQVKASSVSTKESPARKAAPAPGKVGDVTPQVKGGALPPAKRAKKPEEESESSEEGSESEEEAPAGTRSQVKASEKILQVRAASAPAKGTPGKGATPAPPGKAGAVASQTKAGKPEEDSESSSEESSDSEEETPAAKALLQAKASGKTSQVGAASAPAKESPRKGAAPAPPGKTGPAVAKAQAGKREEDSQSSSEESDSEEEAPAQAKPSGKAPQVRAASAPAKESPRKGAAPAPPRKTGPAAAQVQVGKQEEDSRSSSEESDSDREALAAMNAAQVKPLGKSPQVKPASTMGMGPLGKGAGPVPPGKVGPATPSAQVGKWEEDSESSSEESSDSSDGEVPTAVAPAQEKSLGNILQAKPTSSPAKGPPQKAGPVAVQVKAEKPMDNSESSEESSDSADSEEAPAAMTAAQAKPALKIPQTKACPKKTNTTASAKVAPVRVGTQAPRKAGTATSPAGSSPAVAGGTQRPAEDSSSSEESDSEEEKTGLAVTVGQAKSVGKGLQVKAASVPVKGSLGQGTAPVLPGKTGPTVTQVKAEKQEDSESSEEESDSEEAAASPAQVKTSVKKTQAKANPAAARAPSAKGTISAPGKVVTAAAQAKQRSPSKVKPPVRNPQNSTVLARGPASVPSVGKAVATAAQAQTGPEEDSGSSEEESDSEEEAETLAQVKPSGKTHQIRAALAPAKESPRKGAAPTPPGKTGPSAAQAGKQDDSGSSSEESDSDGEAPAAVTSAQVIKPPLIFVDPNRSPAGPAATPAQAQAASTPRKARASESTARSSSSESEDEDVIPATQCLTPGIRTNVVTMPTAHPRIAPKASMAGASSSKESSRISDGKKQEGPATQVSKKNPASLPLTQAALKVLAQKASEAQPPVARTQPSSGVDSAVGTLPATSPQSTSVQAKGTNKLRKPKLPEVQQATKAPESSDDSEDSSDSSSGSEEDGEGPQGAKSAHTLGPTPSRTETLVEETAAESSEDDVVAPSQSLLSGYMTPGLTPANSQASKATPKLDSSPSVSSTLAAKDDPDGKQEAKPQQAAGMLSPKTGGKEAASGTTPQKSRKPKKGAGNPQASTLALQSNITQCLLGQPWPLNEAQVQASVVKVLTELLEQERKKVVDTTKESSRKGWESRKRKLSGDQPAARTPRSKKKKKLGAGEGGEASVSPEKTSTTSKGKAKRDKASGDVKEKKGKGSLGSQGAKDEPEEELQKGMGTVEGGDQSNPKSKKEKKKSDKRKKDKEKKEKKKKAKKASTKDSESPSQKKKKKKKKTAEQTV
inactive: erlotinib -0.234 | [1] 0.074 | [2] -0.045 | [6] 0.186 | [8] 0.002 | [9] 0.02 | IRAK-1-4 Inhibitor I 0.041 | ibrutinib 0.12 | ralimetinib 0.225 | [3] 0.092 | [11] -0.127 | pinometostat -0.121 | [12] 0 | [13] -0.155

SOX5 (UniProt P35711)
inactive: erlotinib 0.009 | [4] 0.006 | [1] 0.125 | [5] 0.047 | [2] 0.018 | [6] -0.049 | [7] 0.012 | [8] -0.069 | [9] 0.095 | IRAK-1-4 Inhibitor I 0.067 | ibrutinib 0.115 | [10] -0.028 | ralimetinib 0.037 | [3] -0.086 | [11] 0.368 | pinometostat -0.088 | [12] -0.051 | [13] -0.081

SPAG9 isoform 4 (UniProt O60271)
inactive: erlotinib 0.019 | [4] 0.048 | [1] -0.087 | [5] -0.103 | [2] -0.065 | [6] 0.272 | [7] 0.04 | [8] 0.03 | [9] 0.119 | IRAK-1-4 Inhibitor I -0.027 | ibrutinib 0.349 | [10] 0.14 | ralimetinib 0.191 | [3] -0.202 | [11] 0.049 | pinometostat 0.061 | [12] -0.003 | [13] -0.243

SLC39A1 (UniProt Q9NY26)
Chain of UniProt Q9NY26 (Q9NY26 whole entry, looked up): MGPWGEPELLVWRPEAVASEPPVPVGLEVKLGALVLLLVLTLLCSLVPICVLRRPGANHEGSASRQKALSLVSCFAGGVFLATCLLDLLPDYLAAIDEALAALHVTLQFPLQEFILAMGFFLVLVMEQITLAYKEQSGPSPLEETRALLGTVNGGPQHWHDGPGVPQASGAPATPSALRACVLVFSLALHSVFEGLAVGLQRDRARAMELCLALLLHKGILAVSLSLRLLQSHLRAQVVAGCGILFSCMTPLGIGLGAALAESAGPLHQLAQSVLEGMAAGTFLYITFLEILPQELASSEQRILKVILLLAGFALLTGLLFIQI
active: [3] -1.06
inactive: erlotinib 0.123 | [1] 0.053

TDP1 (UniProt Q9NUW8)
inactive: erlotinib 0.141 | [3] 0.156

TENT5C (UniProt Q5VWP2)
Chain of UniProt Q5VWP2 (Q5VWP2 whole entry, looked up): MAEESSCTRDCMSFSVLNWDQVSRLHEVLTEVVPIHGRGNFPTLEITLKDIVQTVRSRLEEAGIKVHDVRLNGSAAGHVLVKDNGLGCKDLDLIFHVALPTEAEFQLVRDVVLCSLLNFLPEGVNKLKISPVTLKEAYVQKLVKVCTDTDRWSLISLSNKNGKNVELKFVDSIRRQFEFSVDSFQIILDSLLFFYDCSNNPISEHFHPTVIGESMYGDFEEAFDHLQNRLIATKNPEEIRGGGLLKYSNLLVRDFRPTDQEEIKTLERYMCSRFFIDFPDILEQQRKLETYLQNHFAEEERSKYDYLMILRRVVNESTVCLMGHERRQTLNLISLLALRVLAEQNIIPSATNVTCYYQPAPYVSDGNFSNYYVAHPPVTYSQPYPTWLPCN
inactive: erlotinib -0.117 | [1] 0.087 | [2] 0.023 | [6] -0.104 | [8] -0.025 | [9] -0.017 | IRAK-1-4 Inhibitor I 0.136 | ibrutinib 0.008 | ralimetinib -0.119 | [3] 0.18 | [11] 0.03 | pinometostat -0.028 | [12] -0.018 | [13] -0.014

SREBF1 isoform 4 (UniProt P36956)
inactive: erlotinib 0.034 | [14] 0.045 | [1] 0.001 | [2] 0.068 | IRAK-1-4 Inhibitor I 0.008 | ibrutinib 0.025 | [15] -0.404 | [3] -0.077 | pinometostat -0.088

SYNE2 isoform 2 (UniProt Q8WXH0)
inactive: erlotinib 0.405 | [1] -0.301 | [5] 0.084 | [2] -0.027 | [6] -0.007 | [7] 0.001 | [8] -0.045 | [9] 0.029 | IRAK-1-4 Inhibitor I 0.046 | ibrutinib -0.037 | [10] 0.059 | ralimetinib 0.01 | [3] 0.078 | [11] 0.059 | pinometostat -0.024 | [12] 0 | [13] 0.044
active: [4] -0.672

SLC8B1 (UniProt Q6J4K2)
Chain of UniProt Q6J4K2 (Q6J4K2 whole entry, looked up): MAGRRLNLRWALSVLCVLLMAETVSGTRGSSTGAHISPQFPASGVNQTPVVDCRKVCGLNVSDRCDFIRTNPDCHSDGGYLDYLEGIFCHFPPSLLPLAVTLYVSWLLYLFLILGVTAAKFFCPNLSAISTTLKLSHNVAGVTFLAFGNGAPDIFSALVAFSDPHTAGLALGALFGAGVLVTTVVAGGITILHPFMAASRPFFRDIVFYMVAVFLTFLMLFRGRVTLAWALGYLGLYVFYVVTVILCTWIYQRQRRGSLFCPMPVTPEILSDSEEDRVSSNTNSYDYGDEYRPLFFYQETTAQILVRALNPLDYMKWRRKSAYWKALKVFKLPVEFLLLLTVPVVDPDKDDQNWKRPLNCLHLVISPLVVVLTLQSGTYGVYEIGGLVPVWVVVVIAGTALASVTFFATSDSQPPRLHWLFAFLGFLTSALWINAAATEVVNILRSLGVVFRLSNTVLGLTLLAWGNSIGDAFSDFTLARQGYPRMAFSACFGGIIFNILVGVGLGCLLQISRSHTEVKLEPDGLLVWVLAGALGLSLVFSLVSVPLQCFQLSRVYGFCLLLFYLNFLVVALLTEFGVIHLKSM
inactive: erlotinib 0.111 | [4] 0.089 | [1] 0.003 | [5] -0.039 | [2] 0.095 | [6] 0.016 | [7] 0.032 | IRAK-1-4 Inhibitor I 0.096 | ibrutinib -0.091 | [10] 0.112 | ralimetinib -0.093 | [3] -0.378 | [11] 0.048 | pinometostat 0.019

SPIN4 (UniProt Q56A73)
Chain of UniProt Q56A73 (Q56A73 whole entry, looked up): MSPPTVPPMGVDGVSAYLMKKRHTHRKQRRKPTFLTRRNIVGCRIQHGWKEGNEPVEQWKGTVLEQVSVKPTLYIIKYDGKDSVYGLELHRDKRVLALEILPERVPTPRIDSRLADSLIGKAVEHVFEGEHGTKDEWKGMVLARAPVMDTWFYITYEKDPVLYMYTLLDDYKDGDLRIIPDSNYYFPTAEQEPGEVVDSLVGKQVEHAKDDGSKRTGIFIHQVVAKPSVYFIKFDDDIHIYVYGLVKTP
inactive: erlotinib -0.125 | [1] 0.116 | IRAK-1-4 Inhibitor I 0.07 | [3] -0.079 | pinometostat 0.051

SP2 (UniProt Q02086)
Chain of UniProt Q02086 (Q02086 whole entry, looked up): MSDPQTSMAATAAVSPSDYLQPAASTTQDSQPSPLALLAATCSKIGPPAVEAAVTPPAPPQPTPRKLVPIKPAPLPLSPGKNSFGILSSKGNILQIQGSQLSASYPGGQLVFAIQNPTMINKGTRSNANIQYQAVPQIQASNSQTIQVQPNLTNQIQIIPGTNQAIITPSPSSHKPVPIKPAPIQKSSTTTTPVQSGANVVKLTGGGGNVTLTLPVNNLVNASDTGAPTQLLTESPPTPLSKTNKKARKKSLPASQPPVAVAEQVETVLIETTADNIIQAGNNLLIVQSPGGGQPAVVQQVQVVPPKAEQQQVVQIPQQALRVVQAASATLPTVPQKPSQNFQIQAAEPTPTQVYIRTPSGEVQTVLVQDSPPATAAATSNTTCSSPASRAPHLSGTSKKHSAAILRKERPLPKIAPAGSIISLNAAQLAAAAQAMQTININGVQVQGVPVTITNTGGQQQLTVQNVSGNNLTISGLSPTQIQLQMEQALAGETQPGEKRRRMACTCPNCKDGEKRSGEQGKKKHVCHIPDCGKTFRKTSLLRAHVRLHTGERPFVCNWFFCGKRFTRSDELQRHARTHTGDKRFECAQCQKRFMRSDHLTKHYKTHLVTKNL
inactive: [4] 0 | [5] 0.229 | [7] 0.095 | IRAK-1-4 Inhibitor I -0.126 | [10] -0.472 | pinometostat 0.212
